SW480 rerep = inducers of DNA re-replication in SW480 colon cancer cells; SW480 DNA re-replication, Hoechst DNA content imaging, 48 h; Potency, µM (highest dose often 46.1 µM), for the others: at the top dose re-replication activation, hits mostly activators; hit rate 1.8% among 340,000; AID 624297; also: % of control where 0% means no effect; nearly all actives have a fitted effect of over 55% in size
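Image-based DNA-content assay: after two days of treatment, nuclei were labelled with the DNA dye Hoechst and imaged, and hits were compounds raising the count of nuclei showing high fluorescence intensity.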
HT1080-NT tox = kills 2HG-producing HT-1080-NT fibrosarcoma cells; HT-1080-NT fibrosarcoma viability, CellTiter-Glo ATP luminescence, 48 h; hit rate 1.6% among 360,000; Potency, µM (highest dose often 46.1 µM), without a hit: at the top dose activity, negative = less viability, actives largely listed as cytotoxic;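 also: NT is the 2HG producing partner of a matched IDH1 knockdown line; 0% = DMSO-treated cells and -100% = media-only wells without cells; nearly all actives have a fitted effect of over 55% in size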
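Fibrosarcoma NT cells, 750 per well in 5% FBS RPMI, were exposed to compound for 48 hours. Viability: CellTiter-Glo luminescence.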
HT1080 IDH1KD tx = toxicity to HT-1080 IDH1 knockdown cells (counter line); HT-1080 IDH1 knockdown viability, ATP luminescence, 48 h; Potency, µM (doses to about 46.1 µM), for the others: top-dose activity, negative = toxicity, usual class: cytotoxic; hit rate 2% among 360,000;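 also: 0% = DMSO wells and -100% = cell-free medium wells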
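% activity derives from luminescence (CellTiter-Glo), normalised to DMSO and no-cell wells. HT-1080-IDH1KD cells, 750/well, had 48 h compound exposure at 37 °C.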
KB-3-1 tox = KB-3-1 parental cell cytotoxicity. KB-3-1 viability, CellTiter-Glo ATP luminescence, 72 h. Potency, µM (doses to about 46.1 µM), actives largely listed as cytotoxic. hit rate 1.4% among 400,000; also: % is scaled to controls: 0 for no effect and ±100 for the full control effect; nearly all actives have a fitted effect of over 60% in size
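Cells are dispensed, compounds pinned in, plates held at 37 °C for 72 h, then CellTiter-Glo is added and luminescence read after 10 minutes. Cell line: parental KB-3-1 in phenol-red-free DMEM, 10% FBS.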
KB-V1 MDR tox = kills drug-selected multidrug resistant KB-V1 cells | hit rate 3.4% among 400,000 | KB-V1 MDR cells viability, CellTiter-Glo, 72 h | AID 1347076 | Potency, µM (titrated, usually from 46.1 µM), hits mostly cytotoxic; also: % is scaled to controls: 0 for no effect and ±100 for the full control effect; nearly all actives have a fitted effect of over 60% in size
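Potencies derive from concentration-effect curves fitted to normalized luminescence (CellTiter-Glo) of KB-V1 cells treated for 72 h at 37 degrees C in phenol-red-free DMEM containing 10% FBS.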
MCF10A rerep = inducers of DNA re-replication in MCF 10A breast cells; MCF 10A DNA re-replication, Hoechst nuclear intensity, 48 h; Potency, µM (titrated, usually from 46.1 µM), inactives show at the top dose activity, positive = re-replication, usual class: activators; hit rate 2.9% among 350,000; AID 624296; also: % of control where 0% means no effect; nearly all actives have a fitted effect of over 50% in size
* hit, by the source's call; i = inactive; ? = inconclusive; · = no result shown; ! = not confirmed by another sample. In the library only some 8% were active in any assay of this set; here they are far more common. Calls follow the shape of the dose curve; as a rule, active = well fitted curve in the direction sought with a large enough effect; inconclusive = small, poorly fitted or top-dose-only effect, or another doubt; inactive = no such curve, though single readings can be large; an effect the other way counts as inactive or inconclusive. Potency is read from the fitted curve at half-maximal effect.

SMILES | SW480 rerep | HT1080-NT tox | HT1080 IDH1KD tx | KB-3-1 tox | KB-V1 MDR tox | MCF10A rerep
O=C(NCCN1C(=O)S/C(=C\c2ccccc2F)C1=O)C1=COCCO1 | 4.11µM* | ? | 11.6µM* | ? | 9.2µM* | 2.59µM*
COc1ccc2nc(N=Nc3ccc(O)c4ccccc34)sc2c1 | ? | 7.31µM* | 5.8µM* | ? | ? | 8.2µM*
COc1ccc(CC(N)c2csc(NC(=O)NCCc3ccccc3)n2)cc1 (stereo unspecified) | · | ? | ? | i | i | ·
CS(=O)(=O)c1ccc2nc(NC(=O)CCS(=O)(=O)c3ccccc3)sc2c1 | 3.66µM* | -25.8% | 20.6µM* | i | i | 3.26µM*
COc1ccc(NC(=O)C2C3CCC4C(CCC32)C4(Cl)Cl)cc1 (stereo unspecified) | -31.3% | 1.1% | -11.3% | i | i | -40.4%
CN(CC(=O)Nc1cccc(F)c1)CC(=O)Nc1cccc2ccccc12 | 0.1% | -16.1% | -3.3% | ? | i | -7.1%
O=C(c1ccccc1)c1ccc(OCC(O)CNCc2cccc(Cl)c2)cc1 (stereo unspecified) | -3.3% | ? | ? | i | i | 20.6µM*
COc1ccc(Cn2nnnc2CN(Cc2cc3cc(C)ccc3[nH]c2=O)C2CCCC2)cc1 | 13.8% | 0.0% | 15.1% | i | 16.4µM* | 23.1µM*
CC/C=C1/N=C2C(=O)N(C)C(=O)N=C2N(C)N1 | · | · | · | 18.4µM* | i | ·
COc1ccc(NC(=O)N2c3ccc(OC)cc3C(C)=CC2(C)C)cc1 | -58.1% | -2.9% | -4.2% | i | ? | 20.6µM*
O=C(COC(=O)c1cccc(F)c1)NC(=O)NC1CCCC1 | -3.5% | 6.1% | 1.4% | i | ? | -2.6%
COc1ccc(SC[C@H](C)CN2CC[C@H](C)CCC2=O)cc1 | -0.6% | 4.8% | 7.2% | 18.4µM*! | 8.2µM*! | 20.2%
CC(Oc1ccc(C(=O)c2ccccc2)cc1)C(=O)N1CCOCC1 (stereo unspecified) | -2.2% | 0.3% | 0.0% | i | i | 1.6%
O=C(Nc1nc2ccccc2[nH]1)c1cccc(F)c1 | 20.6µM* | -27.7% | ? | i | i | ?
O=C(Nc1cc(Cl)ccc1F)c1ccc(-n2cncn2)c([N+](=O)[O-])c1 | 65.3% | 6.7% | 9.8% | i | i | -1.7%
CN(C)S(=O)(=O)c1ccc(C(=O)OCC(=O)Nc2ccccc2OC(F)F)cc1 | -2.2% | 11.7% | -2.6% | ? | i | -1.0%
COc1ccccc1NC(=O)CN1CCN(CC(=O)Nc2ccc(Cl)c(C(F)(F)F)c2)CC1 | 0.9% | ? | 23.1µM* | ? | ? | ?
CN(C)c1ccnc(Oc2ccc(C(C)(C)C)cc2)c1C#N | 6.1% | ? | ? | ? | ? | ?
O=C(Nc1ccc(Cl)cn1)c1cccc(S(=O)(=O)N2CCOCC2)c1 | -1.4% | 0.3% | -3.0% | i | 20.6µM* | -1.5%
Cn1cccc1Cc1nnc(SCC(=O)N2CCCCCC2)n1CCc1ccccc1 | 0.0% | -6.2% | -1.6% | i | i | 7.8%
COc1ccc(C(=O)CC(Nc2ccc([N+](=O)[O-])cc2)c2ccc(OC)cc2)cc1 (stereo unspecified) | -2.4% | -8.9% | ? | i | 10.3µM* | ?
CC1(C)Cc2c(sc(NC(=O)c3ccc4ncsc4c3)c2C(N)=O)C(C)(C)N1 | ? | 23.1µM* | 23.1µM* | ? | ? | ?
CCOc1cc(C(=S)N2CCOCC2)ccc1OS(=O)(=O)c1ccccc1 | 1.0% | 0.4% | -4.0% | i | 2.31µM* | ?
CCCCN1C[C@H](CSC)[C@@H](CC(=O)NC)C1=O | · | 15.8% | 5.6% | i | ? | ·
CC(CCc1ccccc1)NC(=O)COc1ccc(S(=O)(=O)N2CCOCC2)cc1[N+](=O)[O-] (stereo unspecified) | 10.9% | -12.3% | -13.2% | i | 20.6µM* | 18.8%
SMILES | SW480 rerep | HT1080-NT tox | HT1080 IDH1KD tx | KB-3-1 tox | KB-V1 MDR tox | MCF10A rerep
CCCCc1ccc(NC(=O)N[C@H](C(=O)O)C(C)C)cc1 | -5.7% | 5.1% | 6.6% | i | i | 16.9%
CC(=O)c1ccc(NC(=S)NC(C)c2ccc(Cl)cc2Cl)cc1 (stereo unspecified) | -4.0% | ? | ? | i | 18.4µM* | ?
COC(=O)N/N=C/C1=C[N+](=O)c2ccccc2[N+]1=O | 4.3% | · | · | · | · | 1.0%
O=C(Cn1cnc2ccccc2c1=O)N1CCN(Cc2ccccc2)CC1 | -5.1% | -1.1% | -2.0% | i | 23.1µM* | -4.4%
O=C(CCc1ccccc1)Nc1ccncc1 | 4.0% | 3.3% | 3.9% | ? | ? | 1.4%
Cc1ccc(S(=O)(=O)c2cnc(SCC(=O)Nc3ccc4c(c3)OCCO4)[nH]c2=O)cc1C | · | · | · | i | i | ·
N=c1n(CCN2CCCCC2)c2ccccc2n1CC(O)COc1ccccc1 (stereo unspecified) | ? | 14.6µM* | ? | ? | i | 8.4%
COc1ccc(-c2nc(CN3CCC(C(=O)N4CCOCC4)CC3)c(C)o2)cc1C | 10.3µM* | -9.5% | 1.4% | i | i | -0.5%
COc1ccccc1OCCSc1nnc(CNC(=O)c2ccco2)n1C | -11.3% | 15.4% | 7.9% | i | i | 2.2%
COc1ccccc1CNC(=O)/C(C#N)=C/c1ccc(OC)c(OC)c1OC | -10.6% | -0.8% | 4.2% | i | i | 18.4µM*
CC(=O)Nc1ccc(Sc2ccc([N+](=O)[O-])o2)cc1 | 5.8µM* | 4.11µM* | 5.8µM* | i | ? | 1.84µM*
CCc1ccc(Nc2nnc(SCC(=O)Nc3cccnc3Cl)s2)cc1 | 6.0% | -1.7% | 0.0% | i | 16.4µM* | 1.1%
CCOc1cc(/C=C2\CN(C)C/C(=C\c3ccc(O)c(OCC)c3)C2=O)ccc1O | 1.64µM* | 4.11µM* | 4.61µM* | 7.31µM* | 20.6µM* | 0.731µM*
COc1cccc(-c2cc(=O)c3cc(NC(=O)c4ccc(N(C)C)cc4)ccc3[nH]2)c1 | 0.581µM* | 1.3µM* | 0.731µM* | i | i | 0.411µM*
CCN(CC)CCCNc1nc2cc(OC)c(OC)cc2c2nc(-c3ccccc3)nn12 | ? | 18.4µM* | ? | 23.1µM* | 16.4µM* | ?
CCOCCOC(=O)c1[nH]c2c(c1C)C(=O)CC(c1ccccc1)C2 (stereo unspecified) | 0.517µM* | 0.146µM* | 0.259µM* | 0.92µM* | 1.03µM* | ?
O=C(c1ccc(Br)cc1)c1cc(-c2ccccn2)c(N2CCOCC2)s1 | 16.7% | -2.3% | 6.7% | i | 4.11µM* | ?
CCN(CC)CCn1c2ccccc2c2cnc(N)c(C#N)c21 | ? | -13.5% | ? | 23.1µM* | ? | ?
CCc1ccc2nc(NC(=O)C3CSC4(C)CCC(=O)N34)sc2c1 (stereo unspecified) | 6.5% | -27.9% | -18.9% | i | i | 22.5%
CCCc1cc(=O)[nH]c2nnc(SCC(=O)NC3CCCCC3)n12 | -1.0% | 10.4% | 4.2% | i | ? | -1.8%
COc1ccc(Cl)cc1NC(=O)C1COc2ccccc2O1 (stereo unspecified) | 0.6% | 2.9% | 5.3% | i | i | -2.0%

Screening data from PubChem.
